Test results from PubChem BioAssay (Tox21).
“And” between values parts separate entries of the source, which are not always exact repeats. Equal entries are not always repeated. Records with an inconclusive call do not appear. Where a call stands in place of a potency, no number is given. More than one record can exist for a structure, and the calls need not agree. The source made the active and inactive calls. Calls follow the shape of the dose curve; as a rule, active = well fitted curve in the direction sought with a large enough effect in the repeat runs; inconclusive = weak or mixed curves; inactive = no such curve, though single readings can be large; an effect the other way counts as inactive or inconclusive.

Legend:
[1] = A CellTox Green Cytotoxicity Assay to monitor cytotoxicity in HepG2 cells - 0 hour (AID 1224882); also: nearly all actives have a fitted effect of over 35% in size; also: potency is read from the fitted curve at half-maximal effect
Procedure, shortened: (§1)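 Using 1536-well format, dye-containing HepG2 suspension was seeded, allowed 5 h at 37 C/5% CO2, dosed by pintool with compounds, positive and negative controls, and imaged for fluorescence across 40 h.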

[2] = A CellTox Green Cytotoxicity Assay to monitor cytotoxicity in HepG2 cells - 32 hour (AID 1224883); also: nearly all actives have a fitted effect of over 50% in size; also: potency is read from the fitted curve at half-maximal effect
Procedure, shortened: as §1

[3] = A CellTox Green Cytotoxicity Assay to monitor cytotoxicity in HEK293 cells - 8 hour (AID 1224884); also: nearly all actives have a fitted effect of over 35% in size; also: potency is read from the fitted curve at half-maximal effect
Procedure, shortened: (§2)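 Fluorescence intensity, read at 0, 8, 16, 24, 32 and 40 h of compound treatment, reflected dye binding to DNA of dead HEK293 cells; compounds (23 nL, DMSO) were added 5 h after plating cells with reagent.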

[4] = qHTS RealTime-Glo MT Cell Viability Assay in HepG2 cells - 16 hour (AID 1224885); also: nearly all actives have a fitted effect of over 50% in size; also: potency is read from the fitted curve at half-maximal effect
Procedure, shortened: (§3)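 Tox21 10K library screened in qHTS format on HepG2 cells carrying RealTime-Glo reagents. Compounds were added after a 5 h preincubation, and the luminescent signal from continuous culture was measured repeatedly during 40 h treatment.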

[5] = A CellTox Green Cytotoxicity Assay to monitor cytotoxicity in HEK293 cells - 16 hour (AID 1224888); also: nearly all actives have a fitted effect of over 35% in size; also: potency is read from the fitted curve at half-maximal effect
Procedure, shortened: as §2

[6] = qHTS RealTime-Glo MT Cell Viability Assay in HepG2 cells - 0 hour (AID 1224889); also: nearly all actives have a fitted effect of over 50% in size; also: potency is read from the fitted curve at half-maximal effect
Procedure, shortened: as §3

[7] = A CellTox Green Cytotoxicity Assay to monitor cytotoxicity in HepG2 cells - 8 hour (AID 1224890); also: nearly all actives have a fitted effect of over 45% in size; also: potency is read from the fitted curve at half-maximal effect
Procedure, shortened: as §1

[8] = qHTS assay to identify small molecule antagonists of the estrogen receptor alpha (ER-alpha) signaling pathway using the BG1 cell line in the presence of 0.1 nM 17-beta-estradiol - cell viability counter screen (AID 1259241); also: nearly all actives have a fitted effect of over 40% in size
Procedure, shortened: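 Estradiol-stimulated (0.1 nM) VM7Luc4E2 cells exposed to compounds 22 hr; viability measured by fluorescence of cleaved CellTiter-Fluor substrate after 30 min.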

[9] = qHTS RealTime-Glo MT Cell Viability Assay in HEK293 cells - 24 hour (AID 1224886); also: nearly all actives have a fitted effect of over 50% in size; also: potency is read from the fitted curve at half-maximal effect
Procedure, shortened: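 Luminescence generated by NanoLuc from substrate produced by living HEK293 cells served as the viability signal. Each value reflects the reading at its stated time point during continuous 40 h compound exposure at 37 C.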

[10] = qHTS RealTime-Glo MT Cell Viability Assay in HEK293 cells - 8 hour (AID 1224887); also: nearly all actives have a fitted effect of over 50% in size; also: potency is read from the fitted curve at half-maximal effect
Procedure, shortened: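 Viable HEK293 cells reduce a cell-permeant prosubstrate; the product diffuses out and is consumed by NanoLuc in the medium to give light. Compounds went in after a 5 h incubation and plates were read over the treatment course.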

Compound	Potency [1]	Potency [2]	Potency [3]	Potency [4]	Potency [5]	Potency [6]	Potency [7]	Potency [8]	Potency [9]	Potency [10]
C=CC(C)(O)CCC=C(C)C (centres undefined)	inactive	inactive	inactive	inactive	inactive	inactive	inactive	inactive		
Nc1cc(Cl)c(N)c(Cl)c1	inactive	inactive	inactive	inactive	inactive	inactive	inactive	inactive	inactive	
O=Cc1ccccc1C=O	inactive	21.9 µM (active) and inactive	inactive	inactive	inactive	inactive	inactive	inactive		inactive
C[C@]12C=CC(=O)C=C1CC[C@H]1[C@@H]3C[C@@H](O)[C@](O)(C(=O)CO)[C@@]3(C)C[C@H](O)[C@@]12F	inactive	inactive	inactive		inactive	21.9 µM (active)	inactive	inactive	inactive	inactive
Cc1ccc(C(C)(C)C)c(O)c1	inactive	38.9 µM (active)	18.9 µM (active) and inactive	inactive		inactive	inactive and 43.6 µM (active)	inactive		inactive
CCCCCCCCCCC(CO)CCCCCCCC (centres undefined)	inactive	inactive	inactive	inactive	inactive	inactive	inactive	inactive		
CCC(=O)O[C@H]1[C@H](O[C@@H]2[C@@H](C)[C@H](O[C@H]3C[C@@](C)(OC)[C@@H](O)[C@H](C)O3)[C@@H](C)C(=O)O[C@H](CC)[C@@](C)(O)[C@H](O)[C@@H](C)C(=O)[C@H](C)C[C@@]2(C)O)O[C@H](C)C[C@@H]1N(C)C	inactive	inactive	inactive	inactive	inactive	inactive	inactive	inactive		inactive
CNC[C@H](O)c1ccc(O)c(O)c1	inactive	inactive	inactive	inactive	inactive	inactive	inactive	inactive		inactive
OCCNCCO	inactive	inactive	inactive	inactive	inactive	inactive	inactive	inactive		inactive
O=C1OC2(c3ccccc31)c1cc(I)c(O)c(I)c1Oc1c2cc(I)c(O)c1I	11.8 µM (active) [middle of 4 runs]	13.3 µM (active) [middle of 4 runs]	13.3 µM (active) [middle of 4 runs]	39 µM (active) and 27.9 µM (active)	13.3 µM (active) [middle of 4 runs]	12.3 µM (active) [middle of 4 runs]	11.8 µM (active) [middle of 4 runs]			49.1 µM (active) and inactive
CC(=O)[C@@]1(O)CC[C@H]2[C@@H]3C[C@H](C)C4=CC(=O)C=C[C@]4(C)[C@@]3(F)[C@@H](O)C[C@@]21C	inactive	inactive	inactive	inactive	inactive	347 nM (active) and 1.34 µM (active)	inactive	inactive		
Nc1ccc2c(c1)C(=O)c1ccccc1C2=O	inactive	inactive	inactive	inactive	inactive	inactive	inactive	inactive	inactive	
c1ccc2cc3ccccc3cc2c1	inactive	inactive	inactive	inactive	inactive	inactive	inactive	inactive		inactive
Cc1cccc(Nc2ccccc2C(=O)O)c1C	inactive	inactive	inactive		inactive	inactive	inactive	inactive	inactive	inactive
COc1ccc(C(=O)c2ccccc2O)c(O)c1	inactive	inactive	inactive	inactive	inactive	inactive	inactive	inactive		
CN(Cc1cnc2nc(N)nc(N)c2n1)c1ccc(C(=O)N[C@@H](CCC(=O)O)C(=O)O)cc1	inactive	inactive	inactive	inactive	inactive	inactive	inactive	inactive		
NCCOCCO	inactive	inactive	inactive	inactive	inactive	inactive	inactive	inactive		inactive
C1CN(SSN2CCOCC2)CCO1	inactive	inactive	inactive	inactive	inactive	inactive	inactive	inactive		
Nc1cc([N+](=O)[O-])ccc1C(=O)O	inactive	inactive	inactive	inactive	inactive	inactive	inactive	inactive		inactive
C=CCOC(=O)C(=C)C	inactive	inactive	inactive	inactive	inactive	inactive	inactive	inactive		inactive
COc1ccc2nc(N)sc2c1	inactive	inactive	inactive	inactive	inactive	inactive	inactive	inactive		inactive
COC(=O)C(C)Oc1ccc(Oc2ncc(C(F)(F)F)cc2Cl)cc1 (centres undefined)	inactive	inactive	inactive	inactive	inactive	inactive	inactive	inactive		
IC(I)I	inactive	inactive	inactive	inactive	inactive	inactive	inactive	inactive	inactive	
Brc1nc2ccccc2s1	inactive	inactive	inactive	inactive	inactive	inactive	inactive	inactive		
C=C[C@H]1CN2CC[C@H]1C[C@H]2[C@H](O)c1ccnc2ccc(OC)cc12	inactive	54.9 µM (active) and inactive	inactive	inactive	inactive	inactive	inactive	inactive		inactive
Clc1ccc(Sc2cc(Cl)c(Cl)cc2Cl)cc1	inactive	inactive	inactive	inactive	inactive	inactive	inactive	inactive		inactive

Compound	Potency [1]	Potency [2]	Potency [3]	Potency [4]	Potency [5]	Potency [6]	Potency [7]	Potency [8]	Potency [9]	Potency [10]
O=C(CCCN1CCC(O)(c2ccc(Cl)cc2)CC1)c1ccc(F)cc1	inactive	21.9 µM (active)	inactive	49 µM (active) and inactive		inactive	49 µM (active) and inactive	inactive	13.8 µM (active) and 8.49 µM (active)	
CC(=O)O[C@]1(C(C)=O)CC[C@H]2[C@@H]3C=C(C)C4=CC(=O)CC[C@]4(C)[C@H]3CC[C@@]21C	inactive	inactive	inactive	inactive	inactive	347 nM (active) and 952 nM (active)	inactive	inactive		
CCCCCCCCCCCCCO	inactive	inactive	inactive	inactive	inactive	inactive	inactive	inactive		inactive
CC(=O)Nc1ccc2c(c1)Cc1cc(NC(C)=O)ccc1-2	inactive	inactive	inactive	inactive	inactive	inactive	inactive	inactive	inactive	
C=CC(=O)OCCCC	inactive	inactive	inactive	inactive	inactive	inactive	inactive	inactive		inactive
CN(C)C	inactive	inactive	inactive	inactive	inactive	inactive	inactive	inactive		
c1ccc2c(c1)[nH]c1ccccc12	inactive	inactive	inactive	inactive	inactive	inactive	inactive	inactive		
CCc1cccc2c3c([nH]c12)C(CC)(CC(=O)O)OCC3 (centres undefined)	inactive	inactive	inactive	inactive	inactive	inactive	inactive	inactive		inactive
O=C(O)COCCN1CCN(C(c2ccccc2)c2ccc(Cl)cc2)CC1 (centres undefined)	inactive	inactive	inactive		inactive	inactive	inactive	inactive	inactive	inactive
Cc1ccc(S(=O)(=O)O)cc1C	inactive	inactive	inactive		inactive	inactive	inactive	inactive	inactive	
NCCS(=O)(=O)O	inactive	inactive	inactive		inactive	inactive	inactive	inactive		inactive
CC(C)[N+](C)(CCOC(=O)C1c2ccccc2Oc2ccccc21)C(C)C	inactive	inactive	inactive		inactive	inactive	inactive	inactive		inactive
FC(F)(F)C(Cl)Br (centres undefined)	inactive	inactive	inactive		inactive	inactive	inactive	inactive		inactive
O=C(O)CCCCCCCCCCCC(=O)O	inactive	inactive	inactive		inactive	inactive	inactive	inactive		inactive
COC(=O)CC(=O)OC	inactive	inactive	inactive		inactive	inactive	inactive	inactive	inactive	
CC1=CC(C)(C)Nc2ccccc21	inactive	inactive	inactive		inactive	inactive	inactive	inactive	inactive	inactive
CC[C@]12CCCN3CCc4c(n(c5ccccc45)[C@@](O)(C(=O)OC)C1)[C@@H]32	inactive	inactive	inactive		inactive	inactive	inactive	inactive		
O=C1CCc2ccccc2O1	inactive	inactive	inactive		inactive	inactive	inactive	inactive	inactive	
O=C(O)CCCC(=O)O	inactive	inactive	inactive		inactive	inactive	inactive	inactive	inactive	
Cc1ccc2c(c1)C(=O)OC2=O	inactive	inactive	inactive		inactive	inactive	inactive	inactive	inactive	inactive
NCCN	inactive	inactive	inactive		inactive	inactive	inactive	inactive		inactive
CC1(C)O[C@@H]2C[C@H]3[C@@H]4C[C@H](F)C5=CC(=O)C=C[C@]5(C)[C@@]4(F)[C@@H](O)C[C@]3(C)[C@]2(C(=O)CO)O1	inactive	inactive	inactive		inactive	3.89 µM (active) and 9.52 µM (active)	inactive	inactive	inactive	inactive
CCCCCCCCCCCCO	inactive	inactive	inactive		inactive	inactive	inactive	inactive		inactive
ClC/C=C/CCl	inactive	inactive	inactive		inactive	inactive	inactive	inactive		
C=CCCCCCCCCCC	inactive	inactive	inactive		inactive	inactive	inactive	inactive		
